Results published in PubChem BioAssay (Tox21).
Several values for one entry are separate records, joined by “and”; a condition that tells them apart may be missing. Equal entries are not always repeated. Inconclusive results are not listed. Some structures have more than one record in an assay (separate samples or runs), and their calls can disagree. Activity calls are given as the source filed them. Unless noted, calls come from the whole dose curve; as a rule, active = well fitted curve in the direction sought with a large enough effect in the repeat runs; inconclusive = weak or mixed curves; inactive = no such curve, though single readings can be large; an effect the other way counts as inactive or inconclusive.

Assays:
[1] = qHTS assay to identify small molecule antagonists of the estrogen related receptor (ERR) signaling pathway from Tox21 library - cell viability counter screen (AID 1224834); note: nearly all actives have a fitted effect of over 30% in size
In short: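 Cytotoxicity of test substances is gauged in the same ERR cells used for the antagonist screen, after 17.5 h of compound treatment at 37 C, by CellTiter-Fluor fluorescence measured after 30 min.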

[2] = target: Luciferin 4-monooxygenase (Photinus pyralis) (UniProt P08659); experiment: qHTS assay to identify small molecule inhibitors of firefly luciferase (AID 1224835); note: nearly all actives have a fitted effect of over 25% in size; note: potency is the fitted concentration of half-maximal effect; for activity change, negative = inhibition: series mostly up to about 120 µM
In short: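 Quantitative HTS format; KM concentrations of both substrates. Purified P. pyralis FLuc activity quantified from luminescence images.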

[3] = qHTS assay to identify small molecule agonists of the constitutive androstane receptor (CAR) signaling pathway - cell viability counter screen (AID 1224836); note: series mostly up to about 92 µM; nearly all actives have a fitted effect of over 45% in size
In short: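 Multiplexed viability check: HepG2-CYP2B6-hCAR cells, 15-point compound dosing, 0.75 uM PK11195 final, 23 h at 37 C, CellTiter-Fluor fluorescence.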

[4] = qHTS assay to identify small molecule antagonists of the constitutive androstane receptor (CAR) signaling pathway - cell viability counter screen (AID 1224837); note: series mostly up to about 92 µM; nearly all actives have a fitted effect of over 45% in size
In short: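 Multiplexed cytotoxicity read-out for the CAR antagonist screen: double-stable HepG2-CYP2B6-hCAR cells co-treated with 50 nM CITCO (final) and compound over 15 concentrations, incubated 23 hr, then assessed by CellTiter-Fluor fluorescence.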

[5] = target: Nuclear receptor subfamily 1 group I member 3 (Homo sapiens) (UniProt Q14994); experiment: qHTS assay to identify small molecule antagonists of the constitutive androstane receptor (CAR) signaling pathway (AID 1224838); note: nearly all actives have a fitted effect of over 40% in size
In short: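 Compounds were titrated across 15 concentrations onto HepG2 cells double-stably expressing hCAR and a CYP2B6-2.2kb reporter, together with 50 nM CITCO (final). After 24 h at 37 C, luciferase activity was measured by luminescence.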

[6] = target: Nuclear receptor subfamily 1 group I member 3 (Homo sapiens) (UniProt Q14994); experiment: qHTS assay to identify small molecule agonists of the constitutive androstane receptor (CAR) signaling pathway (AID 1224839); note: nearly all actives have a fitted effect of over 15% in size; note: potency is the fitted concentration of half-maximal effect;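 for activation: HepG2 cells stably carrying human CAR and a CYP2B6 luciferase reporter; series mostly up to about 92 µM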
In short: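 Using human hepatoma HepG2 cells engineered with hCAR and a CYP2B6-2.2kb reporter, 15-concentration compound series were incubated 24 h alongside PK11195 at 0.75 uM final, with luminescence quantified afterwards.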

[7] = qHTS assay to identify small molecule antagonists of the estrogen related receptor signaling pathway with the pleiotropic PPARgamma coactivator (PGC) from Tox21 10K library - cell viability counter screen (AID 1224840; active = well fitted cell-killing curve with a large enough effect in the repeat runs, not every such curve was filed as active; note: nearly all actives have a fitted effect of over 40% in size)
In short: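 Step one, plate 2,000 PGC/ERR cells per well; step two, incubate 6 h at 37 C/5% CO2; step three, pin-transfer compounds; step four, incubate 17.5 h; step five, add CellTiter-Fluor and read fluorescence after 30 min.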

[8] = target: Thyrotropin receptor (Homo sapiens) (UniProt P16473); experiment: qHTS assay to identify small molecule agonists of the thyroid stimulating hormone receptor (TSHR) signaling pathway (AID 1224843; calls by dose curve; note: nearly all actives have a fitted effect of over 45% in size)
In short: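 Cell line HEK293 with TSHR; density 800/well. Exposure 30 min RT. Readout HTRF cAMP (cAMP-d2/anti-cAMP-cryptate), 1 h RT before reading.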

[9] = qHTS assay to identify small molecule agonists of the hypoxia (HIF-1) signaling pathway - cell viability counter screen (AID 1224844; calls by dose curve; note: nearly all actives have a fitted effect of over 50% in size; note: potency is the fitted concentration of half-maximal effect)
In short: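 Tox21 10K compounds were added to HRE-bla ME-180 cells (0.5% dialyzed FBS) and incubated 17 hrs at 37C; ATP-based CellTiter-Glo luminescence then reported cell viability in the same wells.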

[10] = qHTS assay to identify small molecule agonists of H2AX (AID 1224845; active = well fitted activation curve with a large enough effect in the signal ratio in the repeat runs, not every such curve was filed as active; the % refers to the signal ratio)
In short: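 Wild-type CHO-K1 cells plated overnight, then exposed 3 hr at 37C to compounds at 15 concentrations (0.76% DMSO). Lysed, then HTRF anti-pH2AX(S139)-cryptate/anti-H2AX-d2 detection after 24 hr at room temperature; emissions 665 and 620 nm.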

[11] = qHTS assay to identify small molecule agonists of the hypoxia (HIF-1) signaling pathway (AID 1224846; active = well fitted activation curve with a large enough effect in the signal ratio in the repeat runs, not every such curve was filed as active; the % refers to the signal ratio)
In short: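 Steps: seed ME-180 HRE-bla cells (2,000/well, 0.5% dialyzed FBS); incubate 5 hrs at 37C; pin-transfer compounds or DMSO; incubate 17 hrs; add LiveBLAzer B/G substrate CCF4-AM; measure reporter activation by FRET.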

[12] = qHTS assay to identify small molecule agonists of H2AX - cell viability counter screen (AID 1224847; calls by dose curve; note: top concentration of the series differs between compounds; nearly all actives have a fitted effect of over 30% in size)
In short: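 After overnight plating of 1000 CHO-K1 cells per well, a 15-concentration compound series was applied for 3 hr at 37C. Luminescence from CellTiter-Glo, read following 30 min at room temperature, reflected cell viability.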

[13] = qHTS RealTime-Glo MT Cell Viability Assay in HepG2 cells - 24 hour (AID 1224867); note: nearly all actives have a fitted effect of over 50% in size
In short: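 HepG2 suspension premixed with RealTime-Glo reagents is plated at 600 cells per well and left 5 h at 37 C/5% CO2. Compounds in DMSO then go in, and bioluminescence reflecting viable cell number is recorded over 40 h.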

[14] = qHTS RealTime-Glo MT Cell Viability Assay in HEK293 cells - 32 hour (AID 1224868); note: top concentration of the series differs between compounds; nearly all actives have a fitted effect of over 50% in size
In short: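 Reads taken at 0, 8, 16, 24, 32 and 40 h from the same wells. HEK293 cells (600/well) carried RealTime-Glo reagents from seeding, with compound added after a 5 h settle at 37 C.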

[15] = A CellTox Green Cytotoxicity Assay to monitor cytotoxicity in HEK293 cells - 0 hour (AID 1224869); note: nearly all actives have a fitted effect of over 50% in size
In short: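 Cytotoxicity was tracked continuously in HEK293 cells by a DNA-binding dye excluded from viable cells. Compounds were transferred in DMSO 5 h after seeding; fluorescence was recorded at intervals up to 40 h.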

[16] = qHTS RealTime-Glo MT Cell Viability Assay in HepG2 cells - 40 hour (AID 1224870); note: nearly all actives have a fitted effect of over 50% in size
In short: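 HepG2 cells mixed with RealTime-Glo MT reagents (NanoLuc plus cell-permeant prosubstrate) were seeded at 600 cells/well, incubated 5 h at 37 C/5% CO2, then pinned with compounds in DMSO; nonlytic luminescence tracked viability during 40 h treatment.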
% is set by controls: 0 for no effect and ±100 for the full control effect.

Luciferin 4-monooxygenase (Photinus pyralis), sequence (P08659 whole entry, looked up): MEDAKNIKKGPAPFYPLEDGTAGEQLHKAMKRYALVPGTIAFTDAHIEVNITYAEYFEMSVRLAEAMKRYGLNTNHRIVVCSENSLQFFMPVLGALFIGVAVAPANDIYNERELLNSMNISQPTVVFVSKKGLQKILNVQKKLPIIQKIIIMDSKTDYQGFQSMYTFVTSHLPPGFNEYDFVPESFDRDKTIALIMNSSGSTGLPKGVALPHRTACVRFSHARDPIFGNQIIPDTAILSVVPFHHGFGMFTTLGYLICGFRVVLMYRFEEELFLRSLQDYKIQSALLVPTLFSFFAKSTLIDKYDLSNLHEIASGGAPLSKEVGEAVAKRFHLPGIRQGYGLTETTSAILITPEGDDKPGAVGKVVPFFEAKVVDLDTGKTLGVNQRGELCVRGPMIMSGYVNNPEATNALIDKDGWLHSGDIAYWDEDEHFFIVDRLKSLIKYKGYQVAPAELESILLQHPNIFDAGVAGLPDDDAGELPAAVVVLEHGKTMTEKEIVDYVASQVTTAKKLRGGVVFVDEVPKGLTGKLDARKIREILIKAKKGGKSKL
Nuclear receptor subfamily 1 group I member 3 (Homo sapiens), sequence (Q14994 whole entry, looked up): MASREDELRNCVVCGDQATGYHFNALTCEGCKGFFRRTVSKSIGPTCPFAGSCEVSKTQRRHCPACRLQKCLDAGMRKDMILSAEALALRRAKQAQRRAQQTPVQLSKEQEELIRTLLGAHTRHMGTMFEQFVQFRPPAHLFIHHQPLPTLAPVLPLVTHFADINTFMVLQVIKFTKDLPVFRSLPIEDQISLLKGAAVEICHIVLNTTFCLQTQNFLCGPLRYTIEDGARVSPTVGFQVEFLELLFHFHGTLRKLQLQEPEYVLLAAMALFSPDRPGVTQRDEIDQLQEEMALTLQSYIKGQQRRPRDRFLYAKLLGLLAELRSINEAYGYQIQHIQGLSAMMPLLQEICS
Thyrotropin receptor (Homo sapiens), sequence (P16473 whole entry, looked up): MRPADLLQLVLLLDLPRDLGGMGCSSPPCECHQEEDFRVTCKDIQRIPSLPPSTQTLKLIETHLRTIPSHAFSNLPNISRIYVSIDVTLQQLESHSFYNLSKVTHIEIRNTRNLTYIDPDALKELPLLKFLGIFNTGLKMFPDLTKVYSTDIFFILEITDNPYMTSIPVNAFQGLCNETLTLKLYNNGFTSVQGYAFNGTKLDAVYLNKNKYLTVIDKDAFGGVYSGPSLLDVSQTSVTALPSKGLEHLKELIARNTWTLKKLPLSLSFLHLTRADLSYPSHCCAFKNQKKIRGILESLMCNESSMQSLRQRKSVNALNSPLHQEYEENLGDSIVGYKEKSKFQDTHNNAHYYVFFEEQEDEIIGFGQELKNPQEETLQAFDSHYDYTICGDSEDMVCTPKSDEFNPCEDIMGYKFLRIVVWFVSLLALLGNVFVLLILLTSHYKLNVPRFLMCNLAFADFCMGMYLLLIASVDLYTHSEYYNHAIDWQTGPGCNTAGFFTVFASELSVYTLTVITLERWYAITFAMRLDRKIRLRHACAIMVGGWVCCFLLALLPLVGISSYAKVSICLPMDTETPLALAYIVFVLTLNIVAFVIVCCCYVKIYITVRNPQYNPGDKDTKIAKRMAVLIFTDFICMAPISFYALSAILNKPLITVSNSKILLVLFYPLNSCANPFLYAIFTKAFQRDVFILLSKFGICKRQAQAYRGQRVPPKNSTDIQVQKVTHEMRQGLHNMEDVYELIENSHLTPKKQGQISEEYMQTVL

ClCCCCl
inactive: Potency [1] | Potency [2] | Potency [3] | Potency [4] | Potency [5] | Potency [6] | Potency [7] | Potency [8] | Potency [9] | outcome [10] | outcome [11] | Potency [12] | Potency [13] | Potency [14] | outcome [15] | Potency [16]

O=C/C=C/c1ccco1
inactive: Potency [1] | Potency [2] | Potency [3] | Potency [4] | Potency [5] | Potency [6] | Potency [7] | Potency [9] | outcome [10] | outcome [11] | Potency [12] | Potency [13] | Potency [14] | outcome [15] | Potency [16]

CCCOc1nn(C(=O)NS(=O)(=O)c2ccccc2C(=O)OC)c(=O)n1C
inactive: Potency [1] | Potency [2] | Potency [3] | Potency [4] | Potency [5] | Potency [6] | Potency [7] | Potency [8] | Potency [9] | outcome [10] | outcome [11] | Potency [12] | Potency [13] | Potency [14] | outcome [15] | Potency [16]

CCCCCCC(=O)CCCCCC/C=C/C[C@@H](O)[C@H](O)[C@@](N)(CO)C(=O)O
inactive: viability change, negative = cytotoxic [1] 6.53% [at 19 µM] | activity change, negative = inhibition [2] -3.87% [at 23.6 µM] | viability change, negative = cytotoxic [3] 6.33% [at 19 µM] | activity change, negative = cytotoxicity [4] -0.0318% [at 19 µM] | activity, negative = inhibition [5] -1.56% [at 19 µM] | activation [6] -1.84% [at 19 µM] | viability change, negative = cytotoxic [7] 12.4% [at 19 µM] | activation [8] -1.25% [at 19 µM] | activity change, negative = cytotoxicity [9] 0.46% [at 15.8 µM] | activation (H2AX phosphorylation) [10] -0.061% [at 31.6 µM] | activation [11] -0.0517% [at 15.8 µM] | activity change, negative = cytotoxicity [12] -0.19% [at 31.6 µM] | activity change, negative = cytotoxicity [13] 0.745% [at 15.8 µM] | activity change, negative = cytotoxic [14] 2.61% [at 15.8 µM] | cytotoxicity [15] 0.947% [at 15.8 µM] | activity change, negative = cytotoxic [16] 0.839% [at 15.8 µM]

CCOC(=O)CC(SP(=S)(OC)OC)C(=O)OCC (stereo not drawn)
active: Potency [2] 35.6 µM and 38.9 µM | Potency [6] 21.7 µM and 26.6 µM
inactive: Potency [1] | Potency [3] | Potency [4] | Potency [5] | Potency [7] | Potency [8] | outcome [10] | outcome [11] | Potency [12] | Potency [13] | Potency [14] | outcome [15] | Potency [16]
49 µM (active) and inactive: Potency [9]

CCOP(=S)(OCC)Oc1ccc(Cl)cc1Cl
inactive: Potency [1] | Potency [2] | Potency [3] | Potency [4] | Potency [5] | Potency [7] | Potency [8] | Potency [9] | outcome [11] | Potency [13] | Potency [14] | outcome [15] | Potency [16]
active: Potency [6] 27.3 µM

O=C(Cl)C(Cl)Cl
inactive: Potency [1] | Potency [2] | Potency [3] | Potency [4] | Potency [5] | Potency [6] | Potency [7] | Potency [8] | Potency [9] | outcome [10] | outcome [11] | Potency [12] | Potency [13] | Potency [14] | outcome [15] | Potency [16]

O=C(NC(=O)c1c(F)cccc1F)Nc1cc(Cl)c(F)c(Cl)c1F
inactive: Potency [1] | Potency [2] | Potency [3] | Potency [4] | Potency [5] | Potency [6] | Potency [7] | Potency [8] | Potency [9] | outcome [10] | outcome [11] | Potency [12] | Potency [13] | Potency [14] | outcome [15] | Potency [16]

C=CC=O
inactive: Potency [1] | Potency [2] | Potency [3] | Potency [4] | Potency [5] | Potency [6] | Potency [7] | Potency [8] | Potency [9] | outcome [10] | outcome [11] | Potency [12] | Potency [13] | outcome [15] | Potency [16]

CCCCCCCC(=O)Cl
inactive: Potency [1] | Potency [2] | Potency [3] | Potency [4] | Potency [5] | Potency [6] | Potency [7] | Potency [8] | Potency [9] | outcome [10] | outcome [11] | Potency [12] | Potency [13] | Potency [14] | outcome [15] | Potency [16]

O=C(Cl)C(Cl)(Cl)Cl
inactive: Potency [1] | Potency [2] | Potency [3] | Potency [4] | Potency [5] | Potency [6] | Potency [7] | Potency [8] | outcome [11] | Potency [12] | Potency [13] | Potency [14] | outcome [15] | Potency [16]

O=C(Cl)CCl
inactive: Potency [1] | Potency [2] | Potency [3] | Potency [4] | Potency [5] | Potency [6] | Potency [7] | Potency [8] | Potency [9] | outcome [10] | outcome [11] | Potency [12] | Potency [13] | Potency [14] | outcome [15] | Potency [16]

CCC(C(N)=O)N1CCCC1=O (stereo not drawn)
inactive: Potency [1] | Potency [2] | Potency [3] | Potency [4] | Potency [5] | Potency [6] | Potency [7] | Potency [8] | Potency [9] | outcome [11] | Potency [12] | Potency [13] | Potency [14] | outcome [15] | Potency [16]

CCN(CCO)CCO
inactive: Potency [1] | Potency [2] | Potency [3] | Potency [4] | Potency [5] | Potency [6] | Potency [7] | Potency [8] | Potency [9] | outcome [11] | Potency [12] | Potency [13] | Potency [14] | outcome [15] | Potency [16]

NNCc1ccccc1
inactive: Potency [1] | Potency [3] | Potency [4] | Potency [5] | Potency [7] | Potency [8] | Potency [9] | outcome [11] | Potency [12] | Potency [13] | Potency [14] | outcome [15] | Potency [16]
active: Potency [2] 10.2 µM | Potency [6] 62.3 µM

C1CN2CCC1CC2
inactive: Potency [1] | Potency [2] | Potency [3] | Potency [4] | Potency [5] | Potency [6] | Potency [7] | Potency [8] | Potency [9] | outcome [10] | outcome [11] | Potency [12] | Potency [13] | Potency [14] | outcome [15] | Potency [16]

N[C@@H](Cc1ccc(Oc2cc(I)c(O)c(I)c2)c(I)c1)C(=O)O
inactive: Potency [1] | Potency [2] | Potency [3] | Potency [4] | Potency [5] | Potency [6] | Potency [7] | Potency [9] | outcome [10] | Potency [12] | Potency [13] | Potency [14] | outcome [15] | Potency [16]

CC(C)(C)c1cc(O)ccc1O
active: Potency [6] 54.5 µM and 61.1 µM
71 µM (active) and inactive: Potency [2]
inactive: Potency [1] | Potency [3] | Potency [4] | Potency [5] | Potency [7] | Potency [9] | Potency [12] | Potency [13] | outcome [15] | Potency [16]
